# Bioassay records as filed in PubChem BioAssay.
# Rows were chosen to be rich in hits. Some 21% of all compounds tested hit in one or more screens of this group.
# Shiga toxin inh: inhibitors of Shiga toxin in Vero cells; AID 2315; inhibition, % at 38.7 µM; 290,000 compounds, 9.2% hits; Vero cells, Shiga toxin protein synthesis inhibition reporter; in the data active = inhibition mostly above about 28%, no sharp cut-off; inactive = mostly below about 43%; note: 0% is about no effect
# Cycloheximide cs: affects cycloheximide protein synthesis inhibition readout, counter-screen; cell reporter, cycloheximide protein synthesis inhibition counterscreen; max response, %; 300,000 compounds, 12% hits; AID 2314; in the data active = max response mostly above about 13%, no sharp cut-off; inactive = mostly below about 14%; note: read at 38.3 µM for the half of the compounds with a filed dose; 0% is about no effect
# Pf growth 48h: inhibits P. falciparum growth in the first generation, 48 h. 310,000 compounds, 5.9% hits. Potency, µM (titrated, usually from 28.7 µM), without a hit: top-dose activity change, negative = inhibition, most hits filed as inhibitors. AID 504832. P. falciparum luciferase growth in erythrocytes, 48 h; active = well fitted inhibition curve with a large enough effect; inconclusive = small, poorly fitted or top-dose-only effect, or another doubt; inactive = no such curve, though single readings can be large or run the other way; note: potency is the fitted concentration of half-maximal effect; % is set by controls: 0 for no effect and ±100 for the full control effect
#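 Luminescence readout; reporter = integrated firefly luciferase in P. falciparum. RBC culture at 2% hematocrit, 0.1% parasitemia final, 37 C/5% CO2; decreased signal taken as growth inhibition.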
# SARS PLP yeast: SARS-CoV PLP inhibition in yeast; 330,000 compounds, 0.19% hits; S. cerevisiae expressing SARS-CoV PLpro, growth rescue; Potency, µM (highest dose often 32.9 µM), for the others: at the highest dose activity, positive = growth rescue, usual class: activators; note: potency is the fitted concentration of half-maximal effect; 0% is about no effect; nearly all actives have a fitted effect of over 55% in size
# Pf growth 96h: P. falciparum growth inhibition at 96 hour, primary screen for plastid delayed-death inhibitors; AID 504834; P. falciparum luciferase reporter growth, 96 h; 320,000 compounds, 6.9% hits; Potency, µM (highest dose often 28.7 µM), for inactives: top-dose activity change, negative = inhibition, actives largely listed as inhibitors; active = well fitted inhibition curve with a large enough effect; inconclusive = small, poorly fitted or top-dose-only effect, or another doubt; inactive = no such curve, though single readings can be large or run the other way; note: potency is the fitted concentration of half-maximal effect; % is set by controls: 0 for no effect and ±100 for the full control effect
#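 Readout is luminescence from an integrated firefly luciferase in P. falciparum. Red cells, 2% hematocrit and 0.05% parasitemia final, were cultured with compound through two parasite generations (96 hours) at 37 C, 5% CO2.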
# NS1 function inh: blocks influenza NS1 protein function; Potency, µM (top dose mostly 46.1 µM), inactives show top-dose activity, positive = more growth; 270,000 compounds, 0.4% hits; AID 2326; note: potency is the fitted concentration of half-maximal effect; actives are rising curves; nearly all actives have a fitted effect of over 50% in size
#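 In this qHTS, NS1 from influenza A is expressed in budding yeast, where it slows growth. Cells are switched from glucose to 2% galactose medium (pH 6.0, -URA), treated with compound, and growth recovery is read at OD600.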
# * marks the source's active call; other numbers are inactive results; i = inactive; ? = inconclusive; nt = no result given; + = active, no number; [ ] = dose if it differs, or a comment. Unless noted, calls come from the whole dose curve.
SMILES,Shiga toxin inh,Cycloheximide cs,Pf growth 48h,SARS PLP yeast,Pf growth 96h,NS1 function inh
Cc1cccc2c(C(=O)N3CCN(c4ccccc4)CC3)cc(-c3ccncc3)nc12,6,-1,8.3µM*,-5%,?,-19%
COc1ccccc1CNC(=O)COC(=O)C1=COCCO1,-7,-2,4%,-3%,5.2µM*,-2%
COc1ccc(C(c2sc3ncnn3c2O)N2CCN(c3ccccc3F)CC2)cc1OC (stereo not given),9,20*,?,-1%,-8%,4%
Nc1c2c(nc3c1CCC3)CCCC2,-5,-4,4.8µM*,4%,3.8µM*,nt
NC(=O)C1CCN(CCS(=O)(=O)c2ccc(Cl)cc2)CC1,-3,1,10%,-2%,8%,-1%
CCC(=O)NC(=S)Nc1ccc(NC(=O)c2cc3ccccc3o2)c(OC)c1,30*,1,12%,-1%,?,-1%
C[C@@H]1CC=C[C@H]2[C@H]1C(=O)N(Cc1ccccc1)[C@H]2c1ccc(C(F)(F)F)cc1,-5,-1,?,-16%,?,-78%
CC(Sc1ccccn1)C(=O)NC1CCCC1 (stereo not given),nt,nt,35%,13%,22%,nt
COc1ccc(C(C)=O)cc1CN(c1ccccc1OC)S(=O)(=O)c1cccs1,22,1,?,0%,?,-15%
CC(C)c1ccc(CNc2ccc([N+](=O)[O-])cn2)cc1,74*,55*,229%,-14%,1%,nt
Cc1ccc(C(=O)Nc2cccnc2)cc1S(=O)(=O)N1CCOCC1,14,5,-17%,9%,nt,-2%
O=C(O)/C=C/C(=O)Nc1ccc(Cl)c(C(=O)O)c1,51*,19*,59%,1%,0%,0%
COc1cc(NC(=O)C2CCCN(c3ncnc4c3nc3n4CCCCC3)C2)cc(OC)c1OC (stereo not given),2,-3,?,2%,13µM*,-9%
COc1ccc(OC)c(Nc2nc(N)nc(CSc3nnc(N)s3)n2)c1,-2,-2,-1%,6%,15%,5%
CC(=O)Nc1cccc(N/C=C(\C=O)c2nc3ccccc3o2)c1,36*,29*,22%,8%,-3%,-8%
COc1ccc(CC(=O)Nc2cccc(C(=O)NN3C(=O)c4ccccc4C3=O)c2C)cc1,-10,-3,25%,25%,10%,-10%
COc1ccc(Br)cc1S(=O)(=O)n1ccnc1C,-7,2,-7%,-1%,94%,12%
COc1ccc([C@@H]2[C@@H]3C(=O)N(C(C)(C)C)C(=O)[C@@H]3[C@]3(Cc4ccccc4)C(=O)N(c4ccc(OC)cc4)C(=O)N23)cc1,nt,nt,?,7%,?,nt
O=C(C[n+]1ccccc1)Nc1ccc(Oc2ccccc2)cc1,-7,-1,6.6µM*,0%,0%,3%
Cc1c(CBr)[n+](=O)c2c(n1[O-])C(Br)CCC2Br (stereo not given),17,14*,-1%,0%,2%,-3%
COc1ccc(C2C(C(=O)c3ccco3)=C(O)C(=O)N2c2nnc(C)s2)cc1OC (stereo not given),6,-1,-6%,3%,16%,3%
CC1CC1C(=O)OCC(=O)Nc1cc(S(=O)(=O)N2CCCCC2)ccc1Cl (stereo not given),nt,nt,nt,-3%,nt,nt
CCOC(=O)C1CCN(C(=O)c2cc(COc3ccc(F)cc3F)on2)CC1,127*,63*,36%,-5%,21%,-23%
[O-][n+]1ccccc1SSc1cccc[n+]1[O-],nt,nt,0.85µM*,nt,0.48µM*,nt
O=C1CC(c2ccccc2)CC(O)=C1C=Nc1ccccc1O (stereo not given),32,23*,?,-2%,157%,-7%
SMILES,Shiga toxin inh,Cycloheximide cs,Pf growth 48h,SARS PLP yeast,Pf growth 96h,NS1 function inh
COc1cc(C(CC(=O)O)n2cnnn2)ccc1OC(C)C (stereo not given),9,15,34%,-3%,29%,nt
c1ccc2c(CNC3CCCCCC3)c[nH]c2c1,-29,-1,nt,?,10µM*,-8%
O=C(NC1CCCc2ccccc21)N[C@@H](Cc1ccccc1)C(=O)O (stereo not given in full),-18,8,0%,3%,1%,1%
Cc1cccc(N2CCN(C(=O)Cn3cccc3)CC2)c1C,11,-2,nt,-7%,4.1µM*,-56%
CC(=O)Nc1c(O)nc(SCC(=O)Nc2ccc(C(C)=O)cc2)[nH]c1=O,134*,47*,83%,0%,3%,-1%
CC(C)n1c(=O)n(CC(=O)NCC2CCCO2)c(=O)c2c3c(sc21)COC(C)(C)C3 (stereo not given),1,-3,-4%,7%,?,14%
CC(C)=N/N=C(\N)SCc1ccccc1,60,19*,0%,2%,51%,-5%
O=C(CSc1ncnc2sccc12)NCc1ccc2c(c1)OCO2,nt,nt,?,-4%,?,nt
Oc1ccc(C2C(c3ccccc3)=NN=C(c3ccc(Cl)cc3)N2O)c(O)c1 (stereo not given),-1,2,?,13%,2.6µM*,18%
C=CCn1c(SCC(=O)Nc2sccc2C#N)nc2sc(C)c(C)c2c1=O,10,8,3%,nt,13%,-1%
O=C(C[n+]1ccccc1)Nc1ccccc1[N+](=O)[O-],-6,-1,-7%,5%,49%,6%
CCN(C(=O)CSc1nnc(Cn2nnc3ccccc32)o1)c1nc(-c2ccccc2)cs1,-12,-5,nt,7%,44%,-9%
CC1(C)NC(=O)N(CCCOc2ccc3c(c2)CCC3)C1=O,59*,34*,42%,-5%,nt,-21%
O=C(Nc1nccs1)c1ccc(-c2ccc(Cl)cc2)o1,94*,51*,?,1%,1%,1%
Cc1ccccc1OCCC(=O)Nc1ccccc1C(=O)N1CCCCC1,nt,nt,?,-1%,34%,nt
COc1ccc(Cl)cc1S(=O)(=O)Nc1ccc2c(c1)n(C)c(=O)n2C,-5,-1,-24%,3%,20%,-18%
Cc1ccc(S(=O)(=O)NCC(=O)N(CC(=O)NCC2CCCO2)Cc2ccco2)cc1 (stereo not given),29,10*,19%,1%,i,4%
CC1Sc2ccc(C(=O)Nc3ccc(S(=O)(=O)N(C)C)cc3)cc2NC1=O (stereo not given),nt,nt,?,2%,?,nt
CC(C)(C)NC(=O)CN(Cc1ccc2c(c1)OCO2)C(=O)CNC(=O)c1cccs1,-4,-1,-19%,0%,-18%,-2%
